In the library only some 1% were active in any assay of this set; here they are far more common.
Cardiac RTF inh: cardiac RTF calcium desensitization; hit rate 0.12% among 340,000; inhibition, % at 7.15 µM; P19429+P45379; IANBD-labeled cardiac RTF, Ca2+ fluorescence;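 active = inhibition above the mean inhibition of all tested compounds plus 3 SD, cut at about 17% in these data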;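 note: assay run at fixed EC70 calcium of 1.6 mM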
RTF Ca sens act: cardiac RTF calcium sensitization; P19429+P45379; IANBD-labeled TnC RTF fluorescence at EC20 calcium; 0% EC20 calcium, 100% full calcium; activation, % at 7.2 µM; hit rate 0.24% among 340,000;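 active = activation above the mean over all tested compounds plus 3 SD, cut at about 30% in these data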;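 note: rise in fluorescence read as greater calcium sensitivity of cardiac thin filaments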
C-LANA FP: KSHV C-LANA DNA binding inhibition | MBP-C-LANA/FAM-LBS DNA binding, fluorescence polarization | inhibition, % at 9 µM | hit rate 0.078% among 340,000 | AID 504423;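 active = highest replicate inhibition at or above 60% at 9 µM, even if other replicates fall short; inactive = all replicates below 60% inhibition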;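 note: 0% = neutral control wells and 100% = 4 µM acridine orange control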
Keap1 Nrf2 FP: inhibitors of human Keap1-Nrf2 protein-protein interaction; hit rate 0.15% among 340,000; Q14145; Keap1 Kelch-Nrf2 peptide fluorescence polarization, 1536-well; AID 504523; inhibition, % at 9.4 µM; in the data active = inhibition above about 12%;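 note: human Keap1 Kelch domain with fluorescein labeled Nrf2 9mer peptide probe; 0% = neutral control wells and 100% = peptide positive control; higher means more block of Keap1 binding to Nrf2 peptide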
LANA-H2A inh: blocks KSHV LANA binding to histone H2A/H2B; inhibition, % (test concentration not listed); Q9QR71; hit rate 0.6% among 320,000; cell-free LANA-H2A/H2B peptide, fluorescence polarization; AID 2629; in the data active = inhibition mostly above about 10%, no sharp cut-off; inactive = mostly below about 6.7%
RTF Ca inh conf: confirmation of inhibitors of cardiac thin filament calcium sensitivity; shares compounds with Cardiac RTF inh; reconstituted cardiac thin filaments, calcium sensitivity fluorescence; inhibition, % at 7.15 µM; hit rate 8% among 360; in the data active = inhibition above about 18%
Starred values were filed as active, the others as inactive; ! = not confirmed by another sample.

How did Cc1ccc(/C=C2\SC(N3CCCC3)=NC2=O)cc1 do in these assays?
LANA-H2A inh: -4

How did Cn1nc(N)c2c(-c3ccccc3)c(C#N)c(N)nc21 do in these assays?
Cardiac RTF inh: 17*; RTF Ca sens act: 0; C-LANA FP: 2; Keap1 Nrf2 FP: -2; LANA-H2A inh: 2; RTF Ca inh conf: -4

What do the screens show for `CCOc1ccc(NS(=O)(=O)c2ccc3c(c2)N(C(C)=O)CCS3)cc1`?
Cardiac RTF inh: 77*; RTF Ca sens act: 0; C-LANA FP: -1; Keap1 Nrf2 FP: -6; LANA-H2A inh: -6; RTF Ca inh conf: -2

What do the screens show for `COCCCC/C(=N\OCCN)c1ccc(C(F)(F)F)cc1`?
Cardiac RTF inh: 20*!; RTF Ca sens act: 3; C-LANA FP: -1; Keap1 Nrf2 FP: -4; LANA-H2A inh: -2; RTF Ca inh conf: 2

Results for Cc1ccc(C)c(OC(=O)C2CSC3(C)CCC(=O)N23)c1C (stereo not given) ?
Cardiac RTF inh: -3; RTF Ca sens act: -1; C-LANA FP: 0; Keap1 Nrf2 FP: -6; LANA-H2A inh: 5

How did C=CCNC(=S)Nc1cccc2ccccc12 do in these assays?
Cardiac RTF inh: 20*; RTF Ca sens act: -2; C-LANA FP: 0; Keap1 Nrf2 FP: 3; LANA-H2A inh: -1; RTF Ca inh conf: 1

What do the screens show for `CN(CCc1ccccc1)C(=O)c1ccc(NC(=O)Cc2ccc(NC(=O)C3CCCN(C(=O)C4CCCC4)C3)cc2)cc1` (stereo not given)?
Cardiac RTF inh: 1; RTF Ca sens act: -1; C-LANA FP: 0; Keap1 Nrf2 FP: -3

How did CCN(CC)S(=O)(=O)c1ccc(N/N=C/c2ccccc2OCC(=O)O)c([N+](=O)[O-])c1 do in these assays?
Cardiac RTF inh: 19*; RTF Ca sens act: -1; C-LANA FP: -1; Keap1 Nrf2 FP: -1; LANA-H2A inh: -7; RTF Ca inh conf: 0

What do the screens show for `O=c1ccc(Oc2nc(N3CCCCC3)nc(N3CCCCC3)n2)n[nH]1`?
Cardiac RTF inh: -2; RTF Ca sens act: -2; C-LANA FP: 4; Keap1 Nrf2 FP: 0; LANA-H2A inh: 0

What do the screens show for `COc1cc(/C=C2\CCCc3c2nc2ccccc2c3C(=O)O)cc(Br)c1O`?
Cardiac RTF inh: -5; RTF Ca sens act: -5; C-LANA FP: 0; Keap1 Nrf2 FP: -1; LANA-H2A inh: -3

What do the screens show for `Oc1cc(-c2ccccc2)c2ccccc2c1`?
Cardiac RTF inh: -6; RTF Ca sens act: -8; C-LANA FP: -2; Keap1 Nrf2 FP: -1; LANA-H2A inh: 7

Results for Cn1c(NC(=O)c2ccc(S(=O)(=O)N3CCCCC3)cc2)cc(=O)n(C)c1=O ?
Cardiac RTF inh: 17*; RTF Ca sens act: 1; C-LANA FP: -1; Keap1 Nrf2 FP: -1; LANA-H2A inh: 3; RTF Ca inh conf: 2

How did COc1ccccc1NC(=O)CSc1n[nH]c(-c2ccco2)n1 do in these assays?
Cardiac RTF inh: -21; RTF Ca sens act: 7; C-LANA FP: -1; Keap1 Nrf2 FP: -4

What do the screens show for `COc1ccccc1N1CCN(S(=O)(=O)c2cn(C)nc2C)CC1`?
Cardiac RTF inh: -10; RTF Ca sens act: 2; C-LANA FP: 0; Keap1 Nrf2 FP: 1; LANA-H2A inh: 1

Results for CCOC(=O)/C(=C/c1ccc(OC(=O)c2ccncc2)cc1)C(C)=O ?
Cardiac RTF inh: -6; RTF Ca sens act: -2; C-LANA FP: -2; Keap1 Nrf2 FP: 0; LANA-H2A inh: -2

Results for CCOC(=O)C1=C(C)N(Cc2ccc(C(=O)O)cc2)C(=O)NC1c1ccc([N+](=O)[O-])cc1 (stereo not given) ?
Cardiac RTF inh: 18*; RTF Ca sens act: 6; C-LANA FP: 1; Keap1 Nrf2 FP: -5; LANA-H2A inh: 1; RTF Ca inh conf: -2

How did Cc1ccc(CS(=O)(=O)c2cn(CC(=O)Nc3ccon3)c3ccccc23)cc1 do in these assays?
Cardiac RTF inh: -11; RTF Ca sens act: -16; C-LANA FP: -1; Keap1 Nrf2 FP: 0; LANA-H2A inh: -8

What do the screens show for `c1ccc(-c2noc(C34CC5CC(CC(C5)C3)C4)n2)nc1`?
Cardiac RTF inh: 18*; RTF Ca sens act: 2; C-LANA FP: 0; Keap1 Nrf2 FP: 2; LANA-H2A inh: -3; RTF Ca inh conf: -5

Results for O=C1CCCN1CCCNc1nc2c(S(=O)(=O)c3ccccc3)nnn2c2ccc(Cl)cc12 ?
Cardiac RTF inh: 1; RTF Ca sens act: -6; C-LANA FP: 0; Keap1 Nrf2 FP: -1; LANA-H2A inh: -3

Results for CC(C)(C)C(=O)Nc1cccc(OC(F)(F)C(F)Cl)c1 (stereo not given) ?
Cardiac RTF inh: -4; RTF Ca sens act: 2; C-LANA FP: 0; Keap1 Nrf2 FP: 4; LANA-H2A inh: 32*

How did O=[N+]([O-])c1cc([N+](=O)[O-])c2oc(-c3ccccc3)c(Br)c2c1O do in these assays?
Cardiac RTF inh: 27*; RTF Ca sens act: -30; C-LANA FP: 4; Keap1 Nrf2 FP: -2; RTF Ca inh conf: 12

Results for O=C(O)c1ccc(-n2cccc2/C=C2/NC(=O)N(c3ccccc3)C2=O)cc1 ?
Cardiac RTF inh: 17*; RTF Ca sens act: -7; C-LANA FP: 46; Keap1 Nrf2 FP: 4; LANA-H2A inh: -3; RTF Ca inh conf: 7

What do the screens show for `Cc1ccc(NC(=O)CN(C)C(=O)c2ccc(S(=O)(=O)N(C)c3ccccc3)cc2)cc1`?
Cardiac RTF inh: -7; RTF Ca sens act: 6; C-LANA FP: -1; Keap1 Nrf2 FP: -1; LANA-H2A inh: -2

What do the screens show for `Cc1cccnc1NC(=O)C1CCCN1S(=O)(=O)c1ccc(Cl)cc1` (stereo not given)?
Cardiac RTF inh: 29*; RTF Ca sens act: -5; C-LANA FP: 0; Keap1 Nrf2 FP: -2; LANA-H2A inh: 2; RTF Ca inh conf: -3

Results for COCCOC(=O)C1=C(C)NC(=O)NC1c1c(F)cccc1Cl (stereo not given) ?
Cardiac RTF inh: -6; RTF Ca sens act: -2; C-LANA FP: 0; Keap1 Nrf2 FP: -2; LANA-H2A inh: -1

What do the screens show for `CC[n+]1ccccc1/C=C/c1ccc(N(C)C)cc1`?
Cardiac RTF inh: -10; RTF Ca sens act: 15; C-LANA FP: -10; Keap1 Nrf2 FP: -30

What do the screens show for `COc1ccc(OC)c(S(=O)(=O)NCC(c2ccco2)N2CCc3ccccc3C2)c1` (stereo not given)?
Cardiac RTF inh: 18*; RTF Ca sens act: -6; C-LANA FP: -1; Keap1 Nrf2 FP: 0; LANA-H2A inh: 4; RTF Ca inh conf: -5

How did CC1(C)CC(=O)C2=C(C1)Nc1ccccc1NC2c1cccs1 (stereo not given) do in these assays?
Cardiac RTF inh: 19*; RTF Ca sens act: -4; C-LANA FP: 0; Keap1 Nrf2 FP: -4; LANA-H2A inh: 2; RTF Ca inh conf: -1

Results for COc1ccc(C2c3c(oc4ccccc4c3=O)C(=O)N2CC2CCCO2)cc1 (stereo not given) ?
Cardiac RTF inh: -21; RTF Ca sens act: 6; C-LANA FP: 0; Keap1 Nrf2 FP: 0; LANA-H2A inh: 1
